Measurements: PubChem BioAssay AID798 (PCMD, 2007)
The whole screen tested about 220,000 compounds, of which about 300 (0.14%) were called active. This is one part of a sample in which actives are shown more often than they occur.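 Rule for the calls: active = inhibition of at least 40%; inactive = inhibition below 40%.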 Where a SMILES comes first, the peptide text is derived from it. The star is where a group is joined. OPac = O=C(CO*)c1ccccc1; Bz = O=C(c1ccccc1)*

target: Coagulation factor XI (Homo sapiens) (UniProt P03951); experiment: factor XIa enzyme inhibition, large library – biochemical, 1536-well, primary screen (AID 798); conditions: purified FXIa, Boc-Glu-Ala-Arg-AMC fluorogenic substrate; at 5 µM; hits give high values;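 note: fluorescence of freed AMC excited at 355 nm; 0% = enzyme without compound and 100% = no enzyme blank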
Sequence (P03951 19-387 limits assumed): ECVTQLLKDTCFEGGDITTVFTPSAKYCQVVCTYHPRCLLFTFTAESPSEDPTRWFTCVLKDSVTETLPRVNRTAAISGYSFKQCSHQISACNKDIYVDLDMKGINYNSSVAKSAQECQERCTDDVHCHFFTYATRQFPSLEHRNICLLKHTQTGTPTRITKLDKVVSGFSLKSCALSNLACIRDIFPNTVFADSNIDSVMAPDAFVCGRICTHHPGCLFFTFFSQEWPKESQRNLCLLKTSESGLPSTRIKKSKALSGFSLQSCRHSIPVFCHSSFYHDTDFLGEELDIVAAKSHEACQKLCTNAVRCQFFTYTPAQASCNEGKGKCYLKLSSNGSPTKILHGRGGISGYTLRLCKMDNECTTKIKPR
Sequence (P03951 388-625 limits assumed): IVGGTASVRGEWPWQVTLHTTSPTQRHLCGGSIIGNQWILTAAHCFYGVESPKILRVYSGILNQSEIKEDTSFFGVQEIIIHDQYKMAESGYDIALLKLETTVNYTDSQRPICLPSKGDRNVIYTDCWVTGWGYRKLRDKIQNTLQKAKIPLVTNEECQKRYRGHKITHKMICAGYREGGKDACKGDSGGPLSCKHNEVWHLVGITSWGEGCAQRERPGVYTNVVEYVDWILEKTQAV

inhibition, inactive:
CC(C(=O)NCC1CCCCC1)N(C)Cc1cccc(Cl)c1 (centres undefined) 0.53%
O=C(CCS(=O)(=O)Cc1ccccc1)Nc1ccc2c(c1)OCCO2 -6.9%
COc1ccc(/C=C/C(=O)c2ccc(OC)cc2O)cc1 2.98%
C=CC(COCc1ccccc1)N(Cc1ccccc1)S(=O)(=O)c1ccccc1Br (centres undefined) -5.35%
O=c1[nH]c(SCc2cccc(F)c2)nc2ccccc12 -1.03%
Cc1cc(C(=O)OCC(=O)Nc2nnc(C(C)C)s2)c2ccccc2n1 -3.05%
O=C(CNC(=O)c1ccccc1)NCC(=O)OCC(=O)c1ccccc1 (Bz-Gly-Gly-OPac) -1.35%
CCOC(=O)CNc1nc(Cl)nc(Nc2ccccc2)n1 -1.06%
CCSC1=NCCN1C(=O)c1ccc(S(=O)(=O)N(CC)CC)cc1 -2.2%
CC(C)(C)NC(=O)CSC(=Nc1ccccc1F)NC#N 7.8%
O=C(C1CCN(C2CCN(Cc3cccc4c3OCO4)CC2)CC1)N1CCOCC1 -4.01%
O=C(COc1ccccc1[N+](=O)[O-])N/N=C/c1ccc[nH]1 2.13%
CCC(C)(C)NC(=O)CN(Cc1cccs1)C(=O)CNS(=O)(=O)c1ccc(F)cc1 -7.45%
CCCCCC(=O)Nc1ccc(S(=O)(=O)Nc2ccc(Cl)nn2)cc1 -12.1%
NC(=O)C1CCN(C(=O)COc2cccc3cccnc23)CC1 0.03%
CN1CCCN(C(=O)C2CCCCC2)CC1 -3.43%
O=C(Cc1ccc(F)cc1)N1CCN=C1SCc1cccc([N+](=O)[O-])c1 -3.4%
Cc1ccccc1CN1C[C@@H]2C[C@@H](c3ccc4nsnc4c3)N3CCC[C@@]23C1=O 2.82%
O=C1N/C(=C/c2cccn2-c2ccccc2)C(=O)N1c1cccc(Cl)c1 -9.57%
COc1cccc(-n2nc(C(=O)N3CCN(Cc4ccccc4)CC3)c3ccccc3c2=O)c1 -0.09%
O=C(COc1ccc(Cl)cc1[N+](=O)[O-])N1CCCCC1 -5.02%
OC(c1nc2ccccc2[nH]1)C(O)C(O)C(O)c1nc2ccccc2[nH]1 (centres undefined) 1.7%
Cc1ccc(NN=C2C(=O)OC(C)(C)OC2=O)c(C)c1 -3.38%
O=c1[nH]c(CN2CCOCC2)nc2scc(-c3ccccc3)c12 -11.5%
Cc1cccc2cc(CN(C(=O)c3cccs3)c3ccccc3)c(=O)[nH]c12 -1.12%
Cc1ccc(C(=O)Cn2cc([N+](=O)[O-])nc2C)cc1 2.54%
COc1ccccc1-c1nnc(NC(=O)c2ccc3ncsc3c2)o1 10.2%
NC(=O)Cn1nc([N+](=O)[O-])nc1Oc1ccc(Br)cc1 0.41%

inhibition, active:
COc1c(C)cc(C(=O)C2CCCN(S(=O)(=O)c3c(C)noc3C)C2)cc1C (centres undefined) 102%
